Where a name gives a salt, the structure may show the parent alone.

The test relates to Saccharomyces cerevisiae. The test can be described thus: fraction of cells in G1 phase (DNA content, flow cytometry); higher = more cells with unreplicated DNA (G1 delay). To be noted: temperature: 30 C; YPD; JTY2953 pdr5 snq2 (sensitized); drug added to: cultures diluted from stationary phase; 6-7 h. Here is the method: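 S. cerevisiae cultures in YPD at 30°C were treated with each drug of the Enzo FDA-approved library at 20 µg/ml (final µM given per drug). Cells were fixed after 6–7 h (S1) or 6 h (S2), or after 4.33 h for BY4741 (S3), then stained with SYTOX Green. %G1 is the Dean-Jett-Fox G1 peak area divided by the G1+G2/M peak areas, written as a fraction and averaged over at least two independent experiments. DMSO reference: mean ~0.49; >0.60 is called High G1 and <0.3876 Low G1. Scale: lower means mitotic delay.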
For the compound `CC[C@@H](CO)NC(=O)[C@@H]1C=C2c3cccc4c3c(cn4C)C[C@H]2N(C)C1` [Methysergide] (56.5822 µM), the “fraction of cells in G1 phase” value is 0.48. Under `CN1C[C@H](C(=O)N[C@]2(C)O[C@@]3(O)[C@@H]4CCCN4C(=O)[C@H](Cc4ccccc4)N3C2=O)C[C@@H]2c3cccc4[nH]cc(c34)C[C@H]21` [Dihydroergotamine mesylate] (34.2646 µM) stands 0.527. As to `CN1[C@@H]2C[C@@H](OC(=O)[C@H](CO)c3ccccc3)C[C@H]1[C@@H]1O[C@@H]12` [Scopolamine HBr] (65.928 µM), the “fraction of cells in G1 phase” value is 0.464. The result for `CC(C)(C)NCC(O)c1cc(Cl)c(N)c(Cl)c1` (stereo unspecified) [Clenbuterol] (72.1511 µM) reads 0.498; that for `CCC1(c2ccc(N)cc2)CCC(=O)NC1=O` (racemic) [Dl-aminoglutethimide] (86.1012 µM), 0.476.

In the case of `COc1ccc(C(=O)N2CCCC2=O)cc1` [Aniracetam] (91.2233 µM), the “fraction of cells in G1 phase” value worked out at 0.483.

The values are drawn from the supplement of paper PMC3342239.
